Test results taken from PubChem BioAssay (NCI).
This is part of a sample that, as a whole, favours compounds with a hit. Of some 83,000 tested, about 20% had one in any assay.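 A percent growth of 40 corresponds to 60% growth inhibition; 0 means no net growth; -100 means all cells died. Active threshold: below 10.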 Calls of active or inactive are those of the source.

The molecules below were run on HS 578T breast (assay: NCI-60 one-dose screen, 48 h (100 = growth as untreated, 0 = no growth, -100 = all killed)). Settings: 10 µM unless noted.

Row | SMILES | growth
1 | O=C(/C=C/c1c(-c2ccc(Cl)cc2)nn(-c2ccccc2)c1C(F)(F)F)c1ccc(Cl)cc1 | 92.2% (inactive)
2 | Cc1c(C)c([N+](=O)[O-])c(C)c([N+](=O)[O-])c1C | 102% (inactive)
3 | CC(c1ccccc1)C(C(=O)c1ccccc1)c1ccccc1 (centres undefined) | 91.2% (inactive)
4 | COc1cc(NC(=O)CSc2nc3ccc(C)cc3c(=O)n2Cc2ccccc2)cc(OC)c1OC | 44.9% (inactive)
5 | CSc1nc2sc3cccc(Cl)c3n2c(=N)c1C#N | 98.2% (inactive)
6 | COC1=CC(=O)c2ccccc2C1=O | 100% (inactive)
7 | COc1cc(/C=C/C(=O)c2nc3cc(F)ccc3nc2C)cc(OC)c1OC | 61.4% (inactive)
8 | Cc1nc2ccc(Cl)cn2c1-c1nnc(SCc2ccc([N+](=O)[O-])cc2)o1 | 45.6% (inactive)
9 | COc1ccc(/C=C/C(=O)Nc2cc(/C=C\c3cc(OC)c(OC)c(OC)c3)cc(OC)c2OC)cc1OC | 29% (inactive)
10 | N#C/C(=C\c1cccc(C#N)c1)c1ccccc1 | 106% (inactive)
11 | COc1cc2cc(Oc3cccc(NC(=O)Nc4cc(C(F)(F)F)cc(C(F)(F)F)c4)c3)c(C)nc2cc1OC | -10.7% (active)
12 | Cc1ncc(C(=O)Nc2ccc(CN3CCN(C)CC3)c(C(F)(F)F)c2)cc1C#Cc1cnc(N)cc1C#N | -18.2% (active)
13 | Cc1ccc(-n2nc3c(c(C#N)c2=O)CC(c2ccccc2[N+](=O)[O-])C([N+](=O)[O-])=C3O)cc1 (centres undefined) | 77.7% (inactive)
14 | C#Cc1cccc(NC(=O)c2cccc(NC(=O)CCl)c2)c1 | 31.8% [8.25 µM] (inactive)
15 | N#CC1=C(N)Oc2c(ccc3ccccc23)C1c1ccccc1Cl (centres undefined) | 16.8% (inactive)
16 | O=C(CSc1nc2ccccc2[nH]1)NCc1ccccc1 | 97.9% (inactive)
17 | COc1ccc(-c2nc(S(=O)(=O)c3ccccc3)c(S(=O)CC(=O)N3CCC(C)CC3)o2)cc1 (centres undefined) | 77.7% (inactive)

Row | SMILES | growth
18 | COc1cc(C2C3=C(COC3=O)N(CCO)c3cc4c(cc32)OCO4)cc(OC)c1OC (centres undefined) | -6.37% (active)
19 | N#Cc1c(-c2ccccc2)nc2c(c(-c3ccccc3)nn2-c2ccccc2)c1-c1ccc(O)cc1 | 15.9% (inactive)
20 | O=C1/C=C/[C@@H](O)[C@@H]2C[C@@H](O)C[C@H]2/C=C/CCC[C@H](CCc2cccc3ccccc23)O1 | 39.5% (inactive)
21 | CC(C)(C)[Si](C)(C)OC1[C@@H](O[Si](C)(C)C(C)(C)C)[C@@H](CNC(=O)NC(=O)CCl)O[C@H]1n1cnc2c(NC(=O)Nc3ccccc3)ncnc21 (some centres undefined) | -4.28% (active)
22 | COc1cc(CC(=O)n2ncc3ccc(N)cc32)cc(OC)c1OC | 103% (inactive)
23 | Cc1cc2c(c(C)c1Cl)C(=O)/C(=C/c1ccc(O)c(O)c1)O2 | 94% (inactive)
24 | O=C1C=CC(=O)N1c1cccc(Cl)c1 | 113% (inactive)
25 | COC(=O)C(CC=O)C(=O)C(=O)Nc1cccc(C(F)(F)F)c1 (centres undefined) | 90.6% (inactive)
26 | CN(CCN(C)c1ccc(C(=N)N)cc1)c1ccc(C(=N)N)cc1 | 108% (inactive)
27 | O=C1/C=C/[C@@H](O)[C@@H]2C[C@@H](O)C[C@H]2/C=C/CCC[C@H](CCc2ccc3ncccc3c2)O1 | 41% (inactive)
28 | C#Cc1cccc(NC(=O)Nc2cccc(NC(=O)CCl)c2)c1 | 29.6% [8.25 µM] (inactive)
29 | CCNc1nc2ccc(Nc3ccnc4cc(Cl)ccc34)cc2[nH]1 | 91.4% (inactive)
30 | N#CC(C(=O)/C(=N/NC(=O)c1ccccc1O)C(C#N)c1ccccc1)c1ccccc1 (centres undefined) | 24.1% (inactive)
31 | O=[N+]([O-])c1ccc(N=Nc2cc(S(=O)(=O)O)c3cccc(S(=O)(=O)O)c3c2O)cc1 | 130% (inactive)
32 | C=CCn1c(-c2ccc(-c3nc4ccc(C)cc4[nH]3)cc2)n[nH]c1=S | 102% (inactive)
33 | O=C1Nc2ccccc2/C1=C\c1c(-c2ccccc2)nc2ccccn12 | 69.5% (inactive)
34 | COc1cc(/C=C\c2cc(OC)c(OC)c(OC)c2)cc(N)c1OC | 90.1% (inactive)
